Holding throughout (experiment): DAPPL (digital affinity profiling via proximity ligation, sequencing); 10 mM Tris-HCl pH 7.5, 50 mM NaCl, 1 mM DTT, 4% glycerol, room temperature, 30 min; GST-TFs on glutathione beads, 16-mer random dsDNA library, 0.1% formaldehyde crosslink after washing; high values mean tight binding
In assay [1] the target is HSF1 (Homo sapiens, UniProt Q00613 1-529). Particulars: protein: recombinant; tags: N-terminal GST; chain copies: 3; dsDNA, one strand shown. The procedure, abridged: (§1)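 Human transcription factors carrying a GST fusion were produced in yeast, bound to glutathione beads, tagged with DNA barcodes and pooled together with a tag-only sample. Each pool was held with 200 nmole of a random double-stranded 16-mer DNA library in Tris/NaCl/DTT/glycerol buffer for 30 min at room temperature, then washed, crosslinked in 0.1% formaldehyde, proximity-ligated with BsaI/T4 ligase (1 h, 37 °C), PCR-amplified and sequenced on an Illumina NextSeq500. Binding signal is the read frequency of each hexamer for a given factor divided by its frequency in the tag-only sample.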
Sequence of HSF1 (Q00613 whole entry, the tested form may be a part): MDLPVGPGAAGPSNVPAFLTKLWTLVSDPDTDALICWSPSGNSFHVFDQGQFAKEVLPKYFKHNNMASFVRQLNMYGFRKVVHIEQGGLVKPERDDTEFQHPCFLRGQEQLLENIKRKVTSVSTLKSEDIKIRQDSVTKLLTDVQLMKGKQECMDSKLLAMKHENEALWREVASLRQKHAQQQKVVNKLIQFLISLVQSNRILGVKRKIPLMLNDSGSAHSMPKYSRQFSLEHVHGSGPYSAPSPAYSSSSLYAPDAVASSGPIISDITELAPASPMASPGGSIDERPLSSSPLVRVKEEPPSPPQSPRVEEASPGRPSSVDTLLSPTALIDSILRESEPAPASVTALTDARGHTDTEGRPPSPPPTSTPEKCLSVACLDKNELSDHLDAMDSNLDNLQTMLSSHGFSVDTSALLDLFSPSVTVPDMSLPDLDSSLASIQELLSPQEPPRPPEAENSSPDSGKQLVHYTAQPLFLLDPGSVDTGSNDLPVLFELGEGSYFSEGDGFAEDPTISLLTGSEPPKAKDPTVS

Assay [2] has as its target T1, ELK1 (Homo sapiens, UniProt P19419 1-428).
T1 sequence: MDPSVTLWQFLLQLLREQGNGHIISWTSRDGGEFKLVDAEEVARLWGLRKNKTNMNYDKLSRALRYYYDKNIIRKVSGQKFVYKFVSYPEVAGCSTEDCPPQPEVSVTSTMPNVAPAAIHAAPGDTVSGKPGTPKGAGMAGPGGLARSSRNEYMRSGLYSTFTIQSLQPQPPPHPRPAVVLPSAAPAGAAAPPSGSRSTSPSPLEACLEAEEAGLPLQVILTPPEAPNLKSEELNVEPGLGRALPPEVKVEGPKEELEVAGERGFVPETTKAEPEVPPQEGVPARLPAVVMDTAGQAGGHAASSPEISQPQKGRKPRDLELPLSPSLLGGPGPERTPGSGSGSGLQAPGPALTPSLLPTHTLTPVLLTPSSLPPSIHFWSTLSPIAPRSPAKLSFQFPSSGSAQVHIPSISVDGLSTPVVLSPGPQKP
Particulars: protein: recombinant; tags: N-terminal GST; dsDNA, one strand shown. The essentials: as §1

Assay [3] concerns the target T2, GABPA (Homo sapiens, UniProt Q06546 1-454).
T2 sequence: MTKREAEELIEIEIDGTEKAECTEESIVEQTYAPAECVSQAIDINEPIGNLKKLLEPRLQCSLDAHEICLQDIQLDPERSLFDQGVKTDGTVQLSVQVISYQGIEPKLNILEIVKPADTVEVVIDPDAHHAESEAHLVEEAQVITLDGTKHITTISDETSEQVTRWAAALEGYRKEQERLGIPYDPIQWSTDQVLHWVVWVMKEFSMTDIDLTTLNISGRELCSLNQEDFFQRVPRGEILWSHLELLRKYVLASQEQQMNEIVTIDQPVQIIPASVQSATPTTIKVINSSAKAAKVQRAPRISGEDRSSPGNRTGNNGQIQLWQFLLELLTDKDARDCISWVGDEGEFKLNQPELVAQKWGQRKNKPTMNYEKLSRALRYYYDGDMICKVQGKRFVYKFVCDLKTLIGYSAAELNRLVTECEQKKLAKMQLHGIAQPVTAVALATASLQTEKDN
Particulars: protein: recombinant; tags: N-terminal GST; dsDNA, one strand shown. The procedure, abridged:
as §1

Assay [4] concerns the target ELF1 (Homo sapiens, UniProt P32519 1-619). Particulars: protein: recombinant; tags: N-terminal GST; dsDNA, one strand shown. The essentials: as §1
Assay [5] has as its target T3, EHF (Homo sapiens, UniProt Q9NZC4 1-300).
T3 sequence: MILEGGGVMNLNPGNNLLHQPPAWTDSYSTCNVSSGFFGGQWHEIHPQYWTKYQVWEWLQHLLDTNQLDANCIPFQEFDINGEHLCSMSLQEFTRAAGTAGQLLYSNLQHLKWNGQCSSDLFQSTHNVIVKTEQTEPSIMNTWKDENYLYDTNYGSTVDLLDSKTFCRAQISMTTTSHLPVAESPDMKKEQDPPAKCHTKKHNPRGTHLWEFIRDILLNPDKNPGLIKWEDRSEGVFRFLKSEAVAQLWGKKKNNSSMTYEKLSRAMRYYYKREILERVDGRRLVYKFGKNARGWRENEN
Particulars: protein: recombinant; tags: N-terminal GST; dsDNA, one strand shown. The procedure, abridged: as §1

Assay [6] concerns the target T4, FEV (Homo sapiens, UniProt Q99581 1-238).
T4 sequence: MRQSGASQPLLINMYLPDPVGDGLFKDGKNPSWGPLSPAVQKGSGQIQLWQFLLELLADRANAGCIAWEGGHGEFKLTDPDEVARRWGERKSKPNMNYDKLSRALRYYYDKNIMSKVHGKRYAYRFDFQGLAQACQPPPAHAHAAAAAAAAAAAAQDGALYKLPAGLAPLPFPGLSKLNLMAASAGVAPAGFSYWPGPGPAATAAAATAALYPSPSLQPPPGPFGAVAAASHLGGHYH
Particulars: protein: recombinant; tags: N-terminal GST; dsDNA, one strand shown. The essentials: as §1

For assay [7], the target named is T5, SPIC (Homo sapiens, UniProt Q8N5J4 1-248).
T5 sequence: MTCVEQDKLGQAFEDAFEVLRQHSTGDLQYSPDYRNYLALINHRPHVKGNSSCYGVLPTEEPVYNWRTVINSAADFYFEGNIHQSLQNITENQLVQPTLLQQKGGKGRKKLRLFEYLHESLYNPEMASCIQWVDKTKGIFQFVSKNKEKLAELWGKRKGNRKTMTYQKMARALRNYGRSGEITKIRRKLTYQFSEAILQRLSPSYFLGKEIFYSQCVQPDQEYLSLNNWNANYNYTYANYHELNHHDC
Particulars: protein: recombinant; tags: N-terminal GST; dsDNA, one strand shown. The procedure, abridged: as §1

In assay [8] the target is ELF4 (Homo sapiens, UniProt Q99607 1-663). Particulars: protein: recombinant; tags: N-terminal GST; dsDNA, one strand shown. The procedure, abridged: as §1
Sequence of ELF4 (Q99607 whole entry): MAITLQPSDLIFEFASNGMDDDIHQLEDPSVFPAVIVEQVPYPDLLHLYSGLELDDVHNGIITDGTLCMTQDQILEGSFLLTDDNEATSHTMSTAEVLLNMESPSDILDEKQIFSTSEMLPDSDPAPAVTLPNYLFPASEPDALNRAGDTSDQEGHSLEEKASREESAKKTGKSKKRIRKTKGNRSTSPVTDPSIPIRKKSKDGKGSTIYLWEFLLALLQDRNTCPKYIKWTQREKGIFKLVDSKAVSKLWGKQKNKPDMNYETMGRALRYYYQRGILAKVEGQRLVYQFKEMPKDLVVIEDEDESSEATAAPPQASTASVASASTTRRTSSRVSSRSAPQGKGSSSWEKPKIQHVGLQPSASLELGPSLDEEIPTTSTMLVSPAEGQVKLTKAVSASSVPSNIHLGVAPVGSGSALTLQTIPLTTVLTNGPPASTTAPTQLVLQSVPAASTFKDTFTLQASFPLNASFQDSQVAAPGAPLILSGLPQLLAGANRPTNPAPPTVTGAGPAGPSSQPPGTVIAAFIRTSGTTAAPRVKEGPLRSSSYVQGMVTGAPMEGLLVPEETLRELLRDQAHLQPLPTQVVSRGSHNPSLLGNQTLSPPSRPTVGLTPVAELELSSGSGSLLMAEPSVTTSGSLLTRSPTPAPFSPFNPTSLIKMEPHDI
For assay [9], the target named is T6, ETV2 (Homo sapiens, UniProt O00321 1-342).
T6 sequence: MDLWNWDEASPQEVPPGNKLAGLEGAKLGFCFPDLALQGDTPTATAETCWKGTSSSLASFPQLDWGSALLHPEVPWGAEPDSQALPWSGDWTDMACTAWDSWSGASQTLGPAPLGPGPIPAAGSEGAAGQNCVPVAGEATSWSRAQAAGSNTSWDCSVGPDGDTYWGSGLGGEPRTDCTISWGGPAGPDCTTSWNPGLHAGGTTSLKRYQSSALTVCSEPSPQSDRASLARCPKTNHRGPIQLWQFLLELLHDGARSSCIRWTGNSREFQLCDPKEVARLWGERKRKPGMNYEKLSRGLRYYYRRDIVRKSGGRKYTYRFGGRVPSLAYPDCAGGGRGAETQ
Particulars: protein: recombinant; tags: N-terminal GST; dsDNA, one strand shown. The essentials:
as §1

For assay [10], the target named is T7, ELF3 (Homo sapiens, UniProt P78545 1-371).
T7 sequence: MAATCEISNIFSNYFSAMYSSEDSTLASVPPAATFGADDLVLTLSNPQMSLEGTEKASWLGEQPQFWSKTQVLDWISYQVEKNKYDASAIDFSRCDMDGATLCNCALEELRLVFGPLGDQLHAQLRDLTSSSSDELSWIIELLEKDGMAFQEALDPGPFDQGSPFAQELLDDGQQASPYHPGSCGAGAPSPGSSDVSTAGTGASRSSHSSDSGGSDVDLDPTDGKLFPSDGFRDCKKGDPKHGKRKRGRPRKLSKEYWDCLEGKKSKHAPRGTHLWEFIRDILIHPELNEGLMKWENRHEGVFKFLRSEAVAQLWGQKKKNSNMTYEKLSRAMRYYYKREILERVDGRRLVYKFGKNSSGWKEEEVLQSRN
Particulars: protein: recombinant; tags: N-terminal GST; dsDNA, one strand shown. The essentials:
as §1

Assay [11] addresses ETV1 (Homo sapiens, UniProt P50549 1-477). Particulars: protein: recombinant; tags: N-terminal GST; dsDNA, one strand shown. The essentials: as §1
The target in assay [12] is T8, ETV3 (Homo sapiens, UniProt P41162-2 1-143).
T8 sequence: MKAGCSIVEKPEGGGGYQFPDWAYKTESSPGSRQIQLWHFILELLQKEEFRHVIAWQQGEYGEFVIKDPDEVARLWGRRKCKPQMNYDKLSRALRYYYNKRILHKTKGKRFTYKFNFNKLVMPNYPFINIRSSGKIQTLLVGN
Particulars: protein: recombinant; tags: N-terminal GST; dsDNA, one strand shown. The procedure, abridged:
as §1

Assay [13] concerns the target T9, ERG (Homo sapiens, UniProt P11308 1-479).
T9 sequence: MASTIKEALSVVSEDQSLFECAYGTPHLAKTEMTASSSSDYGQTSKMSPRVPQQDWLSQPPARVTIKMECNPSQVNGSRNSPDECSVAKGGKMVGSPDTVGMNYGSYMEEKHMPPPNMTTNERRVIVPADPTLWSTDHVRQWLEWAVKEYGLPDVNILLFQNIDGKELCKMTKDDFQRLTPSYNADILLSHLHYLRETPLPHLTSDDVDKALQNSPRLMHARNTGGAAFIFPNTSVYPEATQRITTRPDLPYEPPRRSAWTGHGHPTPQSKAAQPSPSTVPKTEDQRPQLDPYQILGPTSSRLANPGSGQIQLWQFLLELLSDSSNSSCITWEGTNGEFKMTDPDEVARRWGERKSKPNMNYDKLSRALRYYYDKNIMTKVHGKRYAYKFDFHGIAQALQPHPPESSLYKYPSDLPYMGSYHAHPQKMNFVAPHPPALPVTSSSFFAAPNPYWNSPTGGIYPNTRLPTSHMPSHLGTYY
Particulars: protein: recombinant; tags: N-terminal GST; dsDNA, one strand shown. The essentials:
as §1

Assay [14] addresses CRX (Homo sapiens, UniProt O43186 1-299). Particulars: protein: recombinant; tags: N-terminal GST; dsDNA, one strand shown. The essentials:
as §1

Assay [15] concerns the target T10, ERF (Homo sapiens, UniProt P50548 1-548).
T10 sequence: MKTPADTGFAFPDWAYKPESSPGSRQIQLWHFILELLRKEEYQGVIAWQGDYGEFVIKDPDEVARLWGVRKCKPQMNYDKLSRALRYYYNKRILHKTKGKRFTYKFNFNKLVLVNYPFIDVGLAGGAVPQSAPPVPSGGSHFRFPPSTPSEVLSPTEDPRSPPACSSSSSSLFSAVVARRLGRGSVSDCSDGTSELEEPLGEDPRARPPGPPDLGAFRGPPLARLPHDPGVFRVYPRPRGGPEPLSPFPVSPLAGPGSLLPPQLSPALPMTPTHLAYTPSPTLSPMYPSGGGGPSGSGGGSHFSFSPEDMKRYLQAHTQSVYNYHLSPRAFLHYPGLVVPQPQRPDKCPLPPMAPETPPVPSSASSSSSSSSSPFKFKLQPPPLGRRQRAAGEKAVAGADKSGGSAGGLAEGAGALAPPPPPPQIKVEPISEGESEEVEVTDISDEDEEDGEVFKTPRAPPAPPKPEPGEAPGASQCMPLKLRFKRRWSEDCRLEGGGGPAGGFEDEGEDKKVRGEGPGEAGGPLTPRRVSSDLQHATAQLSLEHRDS
Particulars: protein: recombinant; tags: N-terminal GST; dsDNA, one strand shown. The procedure, abridged: as §1

In article PMC7862700, “An all-to-all approach to the identification of sequence-specific readers for epigenetic DNA modifications on cytosine” one finds binding signal data, which are given here for three sequences.

Sequence of ELF1 (P32519 whole entry): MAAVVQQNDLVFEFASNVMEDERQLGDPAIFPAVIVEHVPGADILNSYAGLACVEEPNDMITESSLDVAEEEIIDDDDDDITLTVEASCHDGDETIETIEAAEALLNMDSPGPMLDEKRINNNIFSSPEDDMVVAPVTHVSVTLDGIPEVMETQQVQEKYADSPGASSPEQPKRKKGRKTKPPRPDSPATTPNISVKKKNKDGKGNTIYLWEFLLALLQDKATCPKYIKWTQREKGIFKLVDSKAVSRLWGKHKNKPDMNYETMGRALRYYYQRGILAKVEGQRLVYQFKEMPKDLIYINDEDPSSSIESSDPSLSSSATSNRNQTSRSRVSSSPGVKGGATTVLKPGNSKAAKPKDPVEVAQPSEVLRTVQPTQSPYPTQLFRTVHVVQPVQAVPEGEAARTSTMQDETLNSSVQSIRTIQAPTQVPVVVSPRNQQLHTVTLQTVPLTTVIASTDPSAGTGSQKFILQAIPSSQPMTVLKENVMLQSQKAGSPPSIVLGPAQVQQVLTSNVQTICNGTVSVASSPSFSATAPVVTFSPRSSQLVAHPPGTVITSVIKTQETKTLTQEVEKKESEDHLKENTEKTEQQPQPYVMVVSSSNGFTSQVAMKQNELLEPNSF
Sequence of ETV1 (P50549 whole entry): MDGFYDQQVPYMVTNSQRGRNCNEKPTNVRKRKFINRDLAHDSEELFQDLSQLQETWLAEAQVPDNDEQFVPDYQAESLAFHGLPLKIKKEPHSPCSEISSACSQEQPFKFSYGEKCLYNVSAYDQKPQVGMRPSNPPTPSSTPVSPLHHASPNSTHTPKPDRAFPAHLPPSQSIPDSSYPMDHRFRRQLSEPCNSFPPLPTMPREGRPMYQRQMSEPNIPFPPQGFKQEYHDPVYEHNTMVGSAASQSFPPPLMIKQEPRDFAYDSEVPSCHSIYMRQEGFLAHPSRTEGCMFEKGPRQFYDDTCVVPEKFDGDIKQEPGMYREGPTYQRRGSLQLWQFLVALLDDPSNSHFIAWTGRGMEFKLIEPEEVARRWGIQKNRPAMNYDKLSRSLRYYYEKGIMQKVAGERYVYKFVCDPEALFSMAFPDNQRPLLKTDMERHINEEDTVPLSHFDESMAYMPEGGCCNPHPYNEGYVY
Sequence of CRX (O43186 whole entry): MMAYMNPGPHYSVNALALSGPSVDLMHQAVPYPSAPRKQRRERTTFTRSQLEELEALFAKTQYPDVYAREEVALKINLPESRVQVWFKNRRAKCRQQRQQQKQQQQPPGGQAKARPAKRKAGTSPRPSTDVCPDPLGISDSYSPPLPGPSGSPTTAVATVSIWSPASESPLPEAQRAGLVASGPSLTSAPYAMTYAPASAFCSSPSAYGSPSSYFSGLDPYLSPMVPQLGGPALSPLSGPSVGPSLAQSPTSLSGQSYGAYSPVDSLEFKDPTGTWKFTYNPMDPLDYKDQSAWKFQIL

For CTAGAG, the binding signal in assay [1] was 1.58 fold enrichment (6-mer frequency, TF over GST control).

CAGACT: the binding signal in [2] is 1.01 fold enrichment (6-mer frequency, TF over GST control); in assay [3], 1.06 fold enrichment (6-mer frequency, TF over GST control); in assay [4], 1.02 fold enrichment (6-mer frequency, TF over GST control); in [5], 1.05 fold enrichment (6-mer frequency, TF over GST control); in [6], 1 fold enrichment (6-mer frequency, TF over GST control); in assay [1], 1.06 fold enrichment (6-mer frequency, TF over GST control). Moreover, the binding signal is 1.05 fold enrichment (6-mer frequency, TF over GST control) in assay [7]; 1.07 fold enrichment (6-mer frequency, TF over GST control) in assay [8]; 1.04 fold enrichment (6-mer frequency, TF over GST control) in assay [9]; 1.04 fold enrichment (6-mer frequency, TF over GST control) in assay [10]; 1.05 fold enrichment (6-mer frequency, TF over GST control) in assay [11]; 1.01 fold enrichment (6-mer frequency, TF over GST control) in [12].

Regarding ACTAGA, the binding signal in [2] was 1.02 fold enrichment (6-mer frequency, TF over GST control); in assay [3] it was 1.01 fold enrichment (6-mer frequency, TF over GST control); in [13] it was 1 fold enrichment (6-mer frequency, TF over GST control); in assay [4], 1.02 fold enrichment (6-mer frequency, TF over GST control); in assay [5], 1.01 fold enrichment (6-mer frequency, TF over GST control); in [1] it was 2.1 fold enrichment (6-mer frequency, TF over GST control). Moreover, the binding signal in assay [7] is 1.03 fold enrichment (6-mer frequency, TF over GST control); in [14], 1.16 fold enrichment (6-mer frequency, TF over GST control); in [15], 1.05 fold enrichment (6-mer frequency, TF over GST control).
